Screening results from PubChem BioAssay.
HSF1 activator: increases HSF-1 driven luciferase reporter signal | activation, % at 9 µM | NIH3T3-HGL HSF-1 luciferase reporter, MG132, 8 h; 100% = twice DMSO control signal | AID 504408 | 300,000 compounds, 1.7% hits;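 active = mean replicate activation of at least 50% with a set share of replicates each reaching 50%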;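 also: 0% = median of the neutral control wells and 100% = twice that signal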
HSF1 inhib: HSF1 inhibition; NIH3T3-HGL HSE-luciferase, MG132-induced, luminescence 8 h; hits give low values; activity change, negative = inhibition, % at 7.5 µM (by protocol); 300,000 compounds, 0.77% hits; AID 2098;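 active = more than half of replicate wells show activity change below -50%, luminescence cut by over half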;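 also: luciferase reports HSF-1 transcriptional activity via heat shock element; 0% = median of DMSO wells and -100% = zero luminescence signal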
esBAF inh: blocks esBAF chromatin remodeling in mouse ES cells. 350,000 compounds, 2% hits. AID 602393. Bmi1-luciferase knock-in reporter, 24 h; 100% = twice the neutral-well signal. reporter increase, % at 12.5 µM; in the data active = activation above about 40%;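 also: 0% = median of the plate's neutral control wells and 100% = double that signal; a rise in the Bmi1 reporter signal indicates esBAF inhibition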
Wnt bcat act: activators of Wnt/beta-catenin signaling | Wnt/beta-catenin reporter cell assay, activator, plate reader | activation, % at 9.35 µM | 300,000 compounds, 1.2% hits | AID 743398; in the data active = activation above about 30%, passing the limit was not always enough;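 also: 0% = neutral control wells and 100% = positive control wells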
MITF TRPM1 HTS: MITF TRPM1 promoter activation in melanoma cells; SK-MEL-5 TRPM1-promoter luciferase, 24 h; % of positive control, neutral wells = 0; activation, % at 12.5 µM; 300,000 compounds, 0.75% hits; AID 588334;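 active = mean activation of at least 80% with every replicate also reaching 80%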;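 also: 0% = neutral control wells and 100% = parthenolide positive control wells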
esBAF Ring1 qPCR: de-represses Ring1 in mouse ESCs, confirming esBAF inhibition | shares compounds with esBAF inh | mouse ESC E14, Ring1 mRNA RT-qPCR fold change | fold change at 33 µM | 550 tested, under 10 active | AID 743176;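 active = Ring1 gene expression raised more than 2-fold over untreated cells in both replicates at either tested dose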;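 also: Ring1 transcript normalised to actin housekeeping signal by TaqMan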
esBAF Fgf4 qPCR: represses Fgf4 in mouse ESCs, confirming esBAF inhibition. 550 compounds, 4% hits. shares compounds with esBAF inh. mouse ESC E14, Fgf4 mRNA qPCR fold change; hits give low values. Fgf4 expression fold change at 33 µM;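 active = Fgf4 expression under 0.8 fold of control in both repeat measurements at one or both tested doses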;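 also: Fgf4 transcript normalised to actin in duplex TaqMan qPCR; cells exposed to compound for 24 h before lysis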
esBAF Bmi1 qPCR: de-represses Bmi1 in mouse ESCs, confirming esBAF inhibition; shares compounds with esBAF inh; AID 743180; mouse ESE14 ES cells, Bmi1 mRNA qPCR fold; hits give high values; fold change at 33 µM; 550 tested, under 10 active;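 active = Bmi1 expression fold change above 6 at either tested concentration, seen in replicate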;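 also: higher fold means more Bmi1 de-repression and stronger esBAF inhibition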
A549 cytotox: A549 cell cytotoxicity | shares compounds with esBAF inh | plate reader | cell viability change % (negative = cytotoxic), % at 25 µM, hits read low | 550 tested, under 10 active | AID 743188; call rule not given here
HepG2 cytotox SP: HepG2 cell cytotoxicity at single point | 550 compounds, 4% hits | activity change, negative = inhibition, % at 25 µM | shares compounds with esBAF inh | plate reader; hits give low values; in the data active = activity change below about -50%
HEK293 cytotox SP: cytotoxicity in HEK293 cells; shares compounds with esBAF inh; plate reader; activity change, negative = inhibition, % at 25 µM, hits read low; 550 compounds, 3% hits; in the data active = activity change below about -38%, passing the limit was not always enough
The depositor's hits bear a star. Most compounds without a hit are left out; they make up all but 3.9% or so of the library.

For Cc1ccccc1/C=C1\CCCc2ccccc2C1=O the results were HSF1 activator 18, HSF1 inhib 14, esBAF inh 82* and Wnt bcat act 77*.
For COc1cc2c(cc1OC)C(=Cc1ccc(N(C)C)cc1)C=C2 the results were esBAF inh 67*, Wnt bcat act -2, MITF TRPM1 HTS 61, esBAF Ring1 qPCR 0.93, esBAF Fgf4 qPCR 0.96, esBAF Bmi1 qPCR 1.8, A549 cytotox -7, HepG2 cytotox SP -8 and HEK293 cytotox SP 1.
Screening CN(CCc1ccccn1)C(=O)CCc1nnc(CCCc2ccccc2)o1 returned HSF1 activator 20, HSF1 inhib 18, esBAF inh 110*, Wnt bcat act -1, MITF TRPM1 HTS 28, esBAF Ring1 qPCR 0.96, esBAF Fgf4 qPCR 0.94, esBAF Bmi1 qPCR 1.3, A549 cytotox -7, HepG2 cytotox SP -6 and HEK293 cytotox SP -5.
For O=C(Nc1nc2c(s1)CCCC2)c1ccc2ncsc2c1 the results were HSF1 activator 29, HSF1 inhib 8, esBAF inh -8 and Wnt bcat act 42*.
`O=C(Nc1ccc([N+](=O)[O-])cc1Cl)c1cccc([N+](=O)[O-])c1` gave esBAF inh 37 and Wnt bcat act 2.
COc1cc(C2Nc3cc(Cl)c(S(N)(=O)=O)cc3S(=O)(=O)N2)ccc1OCc1ccccc1 (configuration not stated) was read as HSF1 activator 39, HSF1 inhib 19, esBAF inh inconclusive, Wnt bcat act -3, MITF TRPM1 HTS 46, esBAF Ring1 qPCR 0.95, esBAF Fgf4 qPCR 1, esBAF Bmi1 qPCR 1.5, A549 cytotox 1, HepG2 cytotox SP -51* and HEK293 cytotox SP -3.
Screening O/N=C\c1cnc(N2CCN(c3ccccc3)CC2)s1 returned HSF1 activator -21, HSF1 inhib -5, esBAF inh 84*, Wnt bcat act -1, MITF TRPM1 HTS inconclusive, esBAF Ring1 qPCR 0.95, esBAF Fgf4 qPCR 0.85, esBAF Bmi1 qPCR 1.6, A549 cytotox -7, HepG2 cytotox SP -36 and HEK293 cytotox SP -8.
`O=C(C[C@H]1CC[C@H](NS(=O)(=O)c2ccc(F)cc2)[C@@H](CO)O1)NCCc1ccncc1` gave esBAF inh 4.
`CCOc1ccccc1NC(=O)CCS(=O)(=O)c1ccc2c(c1)CC(C)N2C(C)=O` (configuration not stated) gave HSF1 activator 10, HSF1 inhib 1, esBAF inh -5, Wnt bcat act -1 and MITF TRPM1 HTS -4.
COc1ccc2c(c1)CC/C(=C/c1ccccn1)C2=O was read as HSF1 activator 66*, HSF1 inhib 38, esBAF inh 68*, Wnt bcat act 26, MITF TRPM1 HTS 46, esBAF Ring1 qPCR 1.1, esBAF Fgf4 qPCR 0.37*, esBAF Bmi1 qPCR 5, A549 cytotox -4, HepG2 cytotox SP -16 and HEK293 cytotox SP -22.
`C[C@H](CO)N1C[C@H](C)[C@@H](CN(C)Cc2ccc(Oc3ccccc3)cc2)Oc2ccc(NC(=O)Nc3cccc4ccccc34)cc2C1=O` gave esBAF inh 4.
`C[C@@H]1CN([C@H](C)CO)C(=O)c2cc(NC(=O)CCN3CCOCC3)ccc2O[C@H]1CN(C)Cc1ccc(C(F)(F)F)cc1` gave esBAF inh -4.
